“And” between values parts separate entries of the source, which are not always exact repeats. Equal values may be shown once. Results filed as inconclusive are left out. A number with no mark means an inactive call. The source made the active and inactive calls. The call rests on the fitted dose curve; in most records, active means well fitted inhibition curve with a large enough effect; inconclusive means small, poorly fitted or top-dose-only effect; inactive means flat fitted curve, though single readings scatter.

Assay [1] has as its target Calcium and integrin-binding protein 1 (Homo sapiens) (UniProt Q99828). In words: Primary qHTS for Identification of Calcium Integrin Binding Protein 1 (CIB1) Competitor (AID 1508620).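 Further: GST tagged CIB1 binding a fluorescein labelled alphaIIb integrin peptide tracer; top concentration of the series differs between compounds.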 Summed up:
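CIB1-GST (1 uM final) and compound incubated 15 min at room temperature before adding FITC-alphaIIb peptide tracer (100 nM final). Competition for binding read by fluorescence polarization (ex 480, em 540) after another 15 min at room temperature.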

Assay [2] in a line: Primary qHTS for inhibitors of nuclear receptor binding SET domain protein 2 (NSD2) in an isogenic RCH-ACV NSD2 p.E1099K mutant (9B) (AID 1645876). Further: nearly all actives have a fitted effect of over 70% in size. Further: potency means the concentration at half of the fitted maximal effect. For orientation: In qHTS, concentration-response curves come from the screen itself.
On the % scale 0 is the no-effect control and ±100 the full control effect.

Chain of Calcium and integrin-binding protein 1 (Homo sapiens) (Q99828 whole entry, looked up): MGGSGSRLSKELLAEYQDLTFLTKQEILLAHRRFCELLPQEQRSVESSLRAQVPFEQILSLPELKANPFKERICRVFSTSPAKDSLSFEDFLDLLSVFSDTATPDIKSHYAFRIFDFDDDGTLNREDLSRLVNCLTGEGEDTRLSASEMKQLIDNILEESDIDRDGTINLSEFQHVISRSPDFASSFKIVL

`CC1(C)CC[C@]2(C(=O)O)CC[C@]3(C)C(=CCC4[C@@]5(C)CC[C@H](O[C@@H]6O[C@H](CO)[C@@H](O)[C@H](O)[C@H]6O[C@@H]6O[C@H](CO)[C@@H](O)[C@H](O)[C@H]6O)[C@@](C)(CO)C5CC[C@]43C)[C@@H]2C1` (stereo not given in full): the Potency entry in assay [1] and in assay [2] was “inactive” in each case.

Regarding `CC1=CCC(C(C)(C)O[C@@H]2O[C@H](CO[C@@H]3O[C@@H](C)[C@H](O)[C@@H](O)[C@H]3O)[C@@H](O)[C@H](O)[C@H]2O)CC1` (stereo not given in full), the Potency result in assay [1] and in assay [2] was “inactive” each time.

On to `CC(=O)C1=CCC2C3CCC4CC(O[C@@H]5O[C@H](CO)[C@@H](O[C@@H]6O[C@@H](C)[C@H](O)[C@@H](O)[C@H]6O)[C@H](O)[C@H]5O[C@@H]5O[C@H](CO)[C@@H](O)[C@H](O)[C@H]5O)CCC4(C)C3CCC12C` (stereo not given in full), for which the Potency result in assay [1] and in assay [2] was “inactive” in each case.

Consider `C=C1CC[C@@H]2[C@](C)(CO[C@@H]3O[C@H](CO)[C@@H](O)[C@H](O)[C@H]3O)[C@H](O)CC[C@@]2(C)[C@@H]1C/C=C1/C(=O)OC[C@H]1O`, for which the Potency result in assay [1] and in assay [2] was “inactive” each time.

In the case of `COc1cc2c(cc1OC)N1C(=O)C[C@]34C=CCN5CC[C@@H]2[C@@H](CC3)[C@]514`, the Potency entry in assay [1] and in assay [2] was “inactive” each time.

Turning to `CC1(C)CC[C@]2(C(=O)O[C@@H]3O[C@H](CO)[C@@H](O)[C@H](O)[C@H]3O)CC[C@]3(C)C(=CCC4[C@@]5(C)C[C@@H](O)[C@H](O)C(C)(C)C5CC[C@]43C)C2[C@@H]1O` (stereo not given in full), the Potency result in assay [1] and in assay [2] was “inactive” in each case.

Consider `C=C(C(=O)O)C1CC2=C(C)CCCC2(C)C[C@@H]1O` (stereo not given in full), for which the Potency result in assay [1] and in assay [2] was “inactive” each time.

Regarding `COc1cc(O)c2c(c1)C1=CC(O)C(O)CC1(C)OC2=O` (stereo not given), the Potency result in assay [1] and in assay [2] was “inactive” in each case.

Turning to `CC(=O)C12OC(C)(C)OC1CC1C3CCC4=CC(=O)C=CC4(C)C3(F)C(O)CC12C` (stereo not given), the Potency result in assay [1] and in assay [2] was “inactive” in each case.

As for `CN(C)C/C=C/C(=O)Nc1cccc(C(=O)Nc2cccc(Nc3ncc(Cl)c(-c4c[nH]c5ccccc45)n3)c2)c1`, in assay [1], the Potency result is “inactive”. The Potency in assay [2] is 64.9 nM (active) and 148 nM (active).

`CC(=O)OC1CC2C3(C)CCC(OC(=O)CC(=O)O)C(C)(C)C3CCC2(C)C2(C)CCC(C3(C)CCC(=O)O3)C12` (stereo not given): the Potency entry in assay [1] and in assay [2] was “inactive” in each case.

With `CC1=C(C(=O)O[C@@H]2O[C@H](COC3OCC(O)C(O)C3O)[C@@H](O)[C@H](O)[C@H]2O)C(C)(C)CCC1` (stereo not given in full), the Potency result in assay [1] and in assay [2] was “inactive” throughout.

In the case of `CCOc1cc(C)c(Cl)cc1S(=O)(=O)n1cnc2ccccc21`, the Potency result in assay [1] and in assay [2] was “inactive” throughout.

`COC(=O)CC(C)(O)CC(=O)OCc1ccc(O[C@@H]2O[C@H](CO)[C@@H](O)[C@H](O)[C@H]2O)cc1` (stereo not given in full): the Potency entry in assay [1] and in assay [2] was “inactive” in each case.

For `C=C1CCC2C(C)(C(=O)O)CCCC2(C)C1CC/C(=C\CO)CO` (stereo not given), the Potency result in assay [1] and in assay [2] was “inactive” throughout.

For the molecule `C[C@@H]1O[C@@H](O[C@H]2[C@H](O)[C@@H](O)[C@H](OC[C@H]3O[C@@H](OC(=O)[C@]45CCC(C)(C)C[C@H]4C4=CCC6[C@@]7(C)CC[C@H](O[C@@H]8OC[C@H](O)[C@H](O[C@@H]9O[C@H](CO)[C@@H](O)[C@H](O)[C@H]9O)[C@H]8O)[C@@](C)(CO)C7CC[C@@]6(C)[C@]4(C)CC5)[C@H](O)[C@@H](O)[C@@H]3O)O[C@@H]2CO)[C@H](O)[C@H](O)[C@H]1O` (stereo not given in full), in assay [1], the activity change, negative = inhibition is 1.27% [at 12.4 µM]. In addition, the activity change, negative = viability loss in assay [2] was 0.607% [at 9.23 µM].

Regarding `COc1ccc(C(O)C(C)OC2OC(CO)C(O)C(O)C2O)cc1` (stereo not given), the Potency result in assay [1] and in assay [2] was “inactive” each time.

As for `CC(=O)O[C@@H]1C[C@H](O)[C@@]23CO[C@H](O)[C@]1(C)C2C[C@@H](O)[C@]1(C)C3C(=O)[C@H](OC(C)=O)[C@@]2(C)[C@H](c3ccoc3)C[C@H]3O[C@]321` (stereo not given in full), the Potency result in assay [1] was “inactive”. Also, the Potency in assay [2] was 34.2 nM (active).

For the molecule `O=C(O)CC(=O)OC[C@H]1O[C@@H](Oc2ccc3c(c2)OC[C@H]2c4cc5c(cc4O[C@@H]32)OCO5)[C@H](O)[C@@H](O)[C@@H]1O`, the Potency result in assay [1] and in assay [2] was “inactive” each time.

Consider `CC(C)C(NC(=O)c1ccc2ccccc2n1)C(=O)NC(CC(=O)O)C(=O)COc1c(F)cccc1F` (stereo not given), for which the Potency result in assay [1] and in assay [2] was “inactive” each time.

Consider `COC(=O)C1=CO[C@@H](O[C@@H]2O[C@H](CO)[C@@H](O)[C@H](O)[C@H]2O)C2C1C(=O)C[C@H]2C` (stereo not given in full), for which the Potency result in assay [1] and in assay [2] was “inactive” throughout.

Consider `CC1=CC(=O)CC(C)(C)[C@H]1/C=C/C(CO)O[C@@H]1O[C@H](CO)[C@@H](O)[C@H](O)[C@H]1O` (stereo not given in full), for which the Potency result in assay [1] and in assay [2] was “inactive” in each case.

With `C[C@@H]1CCC2C(C)(C)[C@H](O)CC[C@]2(C)[C@@]12Cc1c(O)cc3c(c1O2)CNC3=O` (stereo not given in full), the Potency result in assay [1] and in assay [2] was “inactive” in each case.

For the molecule `C[C@@H]1O[C@@H](OC[C@H]2O[C@@H](Oc3cc(O)cc4c3C(=O)C(O)(Cc3ccc(O)cc3)O4)[C@H](O)[C@@H](O)[C@@H]2O)[C@H](O)[C@H](O)[C@H]1O` (stereo not given in full), the Potency entry in assay [1] and in assay [2] was “inactive” each time.

`O=C(O)c1ccc(CN2CCC(CN[C@@H]3C[C@H]3c3ccccc3)CC2)cc1`: the Potency result in assay [1] and in assay [2] was “inactive” throughout.

These data come from PubChem BioAssay (NCATS).
